Among the data in PubChem BioAssay (Tox21) are Potency and outcome values, retold here.

A short description of assay [1]: qHTS assay to identify small molecule agonists of the vitamin D receptor (VDR) signaling pathway - cell viability counter screen (AID 743224). Further: nearly all actives have a fitted effect of over 50% in size. The gist of the method:
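Cells: VDR-bla, 2,000/well, settled 4 h. Treatment: compounds in DMSO, 16 h, 37C/5% CO2. Readout: CellTiter-Glo luminescence after 30 min RT.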

Assay [2] in a line: qHTS assay to identify small molecule agonists of the NFkB signaling pathway - cell viability counter screen (AID 1159515; calls by dose curve; further: nearly all actives have a fitted effect of over 55% in size). The essentials: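 Cells are seeded (2,000 NFkB-bla ME-180 per well), rested overnight, and dosed with DMSO-dissolved compounds for 5 hr at 37 C. Viability is then read by CellTiter-Glo luminescence after 30 min at room temperature.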
Assay [3] can be described thus: qHTS assay to identify small molecule agonists of the endoplasmic reticulum stress response signaling pathway (AID 1159516; active means well fitted activation curve with a large enough effect in the signal ratio in the repeat runs, not every such curve was filed as active; the % refers to the signal ratio). The essentials:
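Cells are seeded at 1,500 per well and incubated overnight. Compounds in DMSO are added for 5 hr at 37 C, then beta-lactamase FRET substrate for 2 hr at room temperature, and fluorescence at 460 and 530 nm is measured.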

A short description of assay [4]: qHTS assay to identify small molecule antagonists of the retinoid-related orphan receptor gamma (ROR-gamma) signaling pathway - cell viability counter screen (AID 1159520). Further: nearly all actives have a fitted effect of over 50% in size. The gist of the method:
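Cytotoxicity was read from cellular ATP (CellTiter-Glo luminescence) after 16 hr at 37 C with 1 uM doxycycline induction. The inducer was added 2 hr after compound transfer to Tet-on ROR gamma CHO cells.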

Assay [5] has as its target Nuclear receptor ROR-gamma (Homo sapiens) (UniProt P51449). Description: qHTS assay to identify small molecule antagonists of the retinoid-related orphan receptor gamma (ROR-gamma) signaling pathway (AID 1159521;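 further: CHO cells with doxycycline inducible ROR-gamma driving an RORE luciferase reporter; top concentration of the series differs between compounds; nearly all actives have a fitted effect of over 50% in size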). The essentials:
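Tet-on ROR-gamma CHO cells with ROR response element-luciferase reporter; compounds added 2 hr before 1 uM doxycycline induction, then 16 hr at 37 C. Antagonism scored as decreased ONE-Glo luminescence.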

Assay [6] is described as follows: qHTS assay to identify small molecule agonists of the AP-1 signaling pathway - cell viability counter screen (AID 1159525; calls by dose curve; further: nearly all actives have a fitted effect of over 55% in size). The gist of the method:
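Intracellular ATP by Cell Titer Glo luminescence (30 min, RT) in the same ME-180 AP-1-bla wells after the 5 h compound exposure at 37 °C. Normalised to tetra n-octyl ammonium bromide and DMSO controls.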

Assay [7] can be described thus: qHTS assay to identify small molecule agonists of the AP-1 signaling pathway (AID 1159526; calls by dose curve).
The target of assay [8] is Retinoic acid receptor RXR-alpha (Homo sapiens) (UniProt P19793). In words: qHTS assay to identify small molecule agonists of the RXR signaling pathway (AID 1159527; calls by dose curve; further: nearly all actives have a fitted effect of over 35% in size). The gist of the method: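 GeneBLAzer RXR-alpha-UAS-bla HEK 293T cells in 2% charcoal-stripped FBS medium were exposed to compounds for 16 hr at 37 C in agonist mode. Beta-lactamase reporter read as 460/530 nm FRET ratio after 2 hr substrate loading.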

The nature of assay [9]: qHTS assay to identify small molecule agonists of the RXR signaling pathway - cell viability counter screen (AID 1159529). Further: nearly all actives have a fitted effect of over 50% in size. The gist of the method: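 RXR-alpha-UAS-bla HEK 293T cells in medium with 2% charcoal-stripped FBS were pre-incubated 5 hr, then compound-treated 16 hr at 37 C. Viability was read by CellTiter-Glo luminescence in the same wells as the beta-lactamase assay, with tetraoctyl ammonium bromide as positive control.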

The nature of assay [10]: qHTS assay to identify small molecule antagonists of the retinoid acid receptor (RAR) signaling pathway - cell viability counter screen (AID 1159551). Further: nearly all actives have a fitted effect of over 35% in size. The gist of the method: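 Cells (C3RL4) are plated, incubated overnight, dosed with compound in DMSO, then given retinol at 1 uM final. After 6 h at 37 C, CellTiter-Glo is added and luminescence read following 30 min at room temperature.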

Assay [11] in a line: qHTS assay to identify small molecule antagonists of the retinoic acid receptor (RAR) signaling pathway (AID 1159552; further: nearly all actives have a fitted effect of over 50% in size; further: potency means the concentration at half of the fitted maximal effect). The essentials: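 Retinol signaling pathway inhibitors screened in C3RL4 RARE-luciferase reporter cells seeded overnight at 37 C, then compounds added with 1 uM (final) retinol as pathway substrate. After 6 hr at 37 C, luciferase luminescence read after 30 min at room temperature.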

Assay [12] is described as follows: qHTS assay to identify small molecule agonists of the retinoic acid receptor (RAR) signaling pathway (AID 1159553). As to conditions: C3RL4 RARE luciferase reporter, agonist, 6 h; activation: at 73.3 µM (top of the series) unless noted. The essentials: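 Seed C3RL4 reporter cells at 1,000 per well and incubate overnight at 37 C. Add compounds in DMSO, incubate 6 hr. Add luciferase reagent, wait 30 min at room temperature, read luminescence.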

The nature of assay [13]: qHTS assay to identify small molecule antagonists of the vitamin D receptor (VDR) signaling pathway - cell viability counter screen (AID 743225). Further: nearly all actives have a fitted effect of over 50% in size. The essentials: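 VDR-UAS-bla HEK 293T cells were plated and incubated 4 h at 37C, then dosed with compound plus 3 nM (final) 1-alpha,25-dihydroxyvitamin D3 for 16 h. After the 2 h beta-lactamase read, viability in the same wells was read as CellTiter-Glo luminescence after 30 min at room temperature.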

Assay [14] can be described thus: qHTS assay to identify small molecule agonists of the endoplasmic reticulum stress response signaling pathway - cell viability counter screen (AID 1159517; calls by dose curve). The gist of the method: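 ESRE-bla HeLa cells (1,500/well) were plated overnight at 37 C and exposed to compounds for 5 hr. After the 2 hr beta-lactamase substrate read, CellTiter-Glo went into the same wells, and luminescence was read after 30 min at room temperature.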

Assay [15] is described as follows: qHTS assay to identify small molecule antagonists of the estrogen related receptor (ERR) signaling pathway - cell viability counter screen (AID 1224818). The essentials: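 ERR cells, 2,000/well; 6 h settle at 37 C/5% CO2; compound pin transfer (DMSO); 17.5 h at 37 C; CellTiter-Fluor, 30 min, fluorescence read.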
Assay [16] in a line: qHTS assay to identify small molecule antagonists of the estrogen related receptor signaling pathway with the pleiotropic PPARgamma coactivator (PGC) cell viability counter screen (AID 1224822). The essentials: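 Multiplexed viability counter screen run in PGC/ERR cells treated with compounds for 17.5 h at 37 C; live-cell protease signal measured by CellTiter-Fluor fluorescence.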

Assay [17] can be described thus: qHTS assay to identify small molecule antagonists of the estrogen related receptor (ERR) signaling pathway (AID 1224819). The essentials: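 qHTS in ERR cells, 2,000/well, 1536 format. Cpd (DMSO) added after 6 h settle, 18 h 37 C. One-Glo luminescence, 30 min RT.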
Assay [18] is described as follows: qHTS assay to identify small molecule agonists of the estrogen related receptor (ERR) signaling pathway (AID 1224820). The gist of the method:
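An ERR cell line provided by NTP was seeded at 2,000 cells per well and allowed to settle for 6 h before compounds in DMSO were added. After 18 h at 37 C, luciferase activity was measured by One-Glo luminescence.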

The test system of assay [19] is estrogen-related receptor alpha (ERRalpha) with PGC-1alpha coactivator, human. Description: qHTS assay to identify small molecule antagonists of the estrogen related receptor signaling pathway with the pleiotropic PPARgamma coactivator (PGC) (AID 1224821; calls by dose curve). The gist of the method:
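A PGC/ERR cell line supplied by NTP is seeded, allowed 6 h at 37 C, and treated with test compounds in DMSO for 18 h. Signal is then measured as luciferase luminescence using One-Glo.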

A short description of assay [20]: qHTS assay to identify small molecule agonists of the estrogen related receptor signaling pathway with the pleiotropic PPARgamma coactivator (PGC) (AID 1224823). The essentials: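 Compounds dissolved in DMSO are added by pin tool to PGC/ERR cells that have settled for 6 h, and incubation continues 18 h at 37 C. Reporter output is measured as One-Glo luminescence.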

Results filed as inconclusive are left out. Values without a mark were called inactive. Active and inactive are the calls of the source. Unless noted, the call rests on the fitted dose curve; in most records, active means well fitted curve in the direction sought with a large enough effect in the repeat runs; inconclusive means weak or mixed curves; inactive means no such curve, though single readings can be large; an effect the other way counts as inactive or inconclusive.

Sequence of Retinoic acid receptor RXR-alpha (Homo sapiens) (P19793 whole entry, looked up): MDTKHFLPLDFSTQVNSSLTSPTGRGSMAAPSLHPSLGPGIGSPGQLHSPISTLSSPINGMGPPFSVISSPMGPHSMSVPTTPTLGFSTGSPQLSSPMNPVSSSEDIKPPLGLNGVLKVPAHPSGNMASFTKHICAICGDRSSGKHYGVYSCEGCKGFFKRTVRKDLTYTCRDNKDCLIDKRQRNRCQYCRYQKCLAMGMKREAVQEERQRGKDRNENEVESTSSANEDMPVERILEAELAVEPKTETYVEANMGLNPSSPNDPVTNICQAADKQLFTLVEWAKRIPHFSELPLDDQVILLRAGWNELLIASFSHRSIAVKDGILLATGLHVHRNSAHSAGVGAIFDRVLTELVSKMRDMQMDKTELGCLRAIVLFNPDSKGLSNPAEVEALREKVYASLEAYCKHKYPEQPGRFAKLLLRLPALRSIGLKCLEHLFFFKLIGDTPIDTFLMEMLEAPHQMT

With `CC(CO)Oc1ccccc1` (centres undefined), the Potency entry in assay [1], in [2], in [3], in [4], in assay [5] and in [6] was “inactive” throughout. Further, the Potency result in assay [7], in [8], in assay [9], in [10], in assay [11] and in [12] was “inactive” each time.

In the case of `COC(=O)Nc1nc2ccc(C(=O)c3ccccc3)cc2[nH]1`, the Potency result in [1], in assay [13], in [2], in [3], in assay [14] and in [6] was “inactive” each time. Also, the Potency entry in assay [9], in assay [10], in assay [11] and in [12] was “inactive” in each case.

Take `Nc1ccc(NCCO)c([N+](=O)[O-])c1`: the Potency entry in [13], in assay [2], in assay [3], in assay [14], in [6] and in [7] was “inactive” each time. Also, the Potency entry in assay [8], in [9] and in [12] was “inactive” in each case.

Turning to `CC(CCc1ccccc1)NCC(O)c1ccc(O)c(C(N)=O)c1` (centres undefined), the Potency entry in [2], in assay [3], in [4], in assay [5], in assay [6] and in assay [9] was “inactive” each time. Also, the Potency entry in assay [10], in [11], in assay [12] and in assay [16] was “inactive” throughout. Also, the compound was called inactive in assay [15].

Turning to `C#C[C@]1(O)CC[C@H]2[C@@H]3[C@H](C)CC4=C(CCC(=O)C4)[C@H]3CC[C@@]21C`, the Potency result in assay [1], in assay [13], in assay [2], in [3], in assay [4] and in [6] was “inactive” each time. Also, the Potency result in assay [7], in [9], in assay [10] and in assay [12] was “inactive” each time. Besides, the Potency in assay [11] was 29.8 µM (active).

As to `CN1CCN2c3ccccc3Cc3ccccc3C2C1` (centres undefined), the Potency entry in [1], in assay [13], in assay [2], in assay [3], in [4] and in [5] was “inactive” in each case. For the same compound, the Potency result in assay [6], in assay [9], in assay [10], in assay [11], in assay [12] and in [17] was “inactive” in each case. Besides, the Potency entry in assay [19] and in assay [16] was “inactive” throughout. Besides, the call in [15], in assay [18] and in [20] was inactive.

Consider `Cc1cc(-c2ccc(N=Nc3cc(S(=O)(=O)O)c4ccccc4c3N)c(C)c2)ccc1N=Nc1cc(S(=O)(=O)O)c2ccccc2c1N`, for which the Potency result in assay [2], in assay [3], in assay [4], in assay [6], in assay [7] and in [9] was “inactive” each time. For the same compound, the Potency result in assay [10], in [11] and in [12] was “inactive” each time.

`CC1=CCC(=C(C)C)CC1`: the Potency entry in assay [1], in assay [13], in assay [2], in assay [3], in assay [4] and in [6] was “inactive” in each case. The Potency entry in assay [7], in assay [9] and in assay [10] was “inactive” throughout.

Consider `CCCC(=O)OCCc1ccccc1`, for which the Potency result in [13], in assay [2], in assay [3], in [4], in assay [5] and in assay [6] was “inactive” throughout. Besides, the Potency entry in [7], in assay [9], in assay [10], in assay [11] and in [12] was “inactive” in each case.

Regarding `Clc1nnc(Cl)c2ccccc12`, the Potency entry in assay [1], in assay [2], in assay [3], in assay [4], in [5] and in assay [6] was “inactive” in each case. In addition, the Potency result in assay [7], in [10], in assay [11] and in assay [12] was “inactive” throughout.
